Test results from PubChem BioAssay (Tox21).
Results filed as inconclusive are left out. Activity calls are given as the source filed them. Unless noted, calls come from the whole dose curve; as a rule, active = well fitted curve in the direction sought with a large enough effect in the repeat runs; inconclusive = weak or mixed curves; inactive = no such curve, though single readings can be large; an effect the other way counts as inactive or inconclusive.

How the values were obtained:
[1] = qHTS assay to identify small molecule agonists of the vitamin D receptor (VDR) signaling pathway - cell viability counter screen (AID 743224); note: nearly all actives have a fitted effect of over 50% in size
Summary of the method: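 VDR-bla cells, 4 h after plating, exposed to compounds for 16 h at 37C; viability then read in the same wells as CellTiter-Glo luminescence after 30 min at room temperature, following the bla FRET read.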

[2] = qHTS assay to identify small molecule agonists of the NFkB signaling pathway (AID 1159509; active = well fitted curve in the direction sought with a large enough effect in the signal ratio in the repeat runs, not every such curve was filed as active; the % refers to the signal ratio)
Summary of the method: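 ME-180 NFkB-bla, 2,000 cells/well, overnight plating; cpd pinned in DMSO, 5 h 37 C; B/G FRET substrate 1.5 h RT; ex 405, em 460/530 nm.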

[3] = qHTS assay to identify small molecule agonists of the NFkB signaling pathway - cell viability counter screen (AID 1159515; calls by dose curve; note: nearly all actives have a fitted effect of over 55% in size)
Summary of the method: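 NFkB-bla ME-180 cells, 2,000/well, plated overnight at 37 C; compound added for 5 hr at 37 C. Viability read in the same wells as the bla reporter, by CellTiter-Glo luminescence after 30 min at room temperature.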

[4] = qHTS assay to identify small molecule agonists of the endoplasmic reticulum stress response signaling pathway (AID 1159516; active = well fitted activation curve with a large enough effect in the signal ratio in the repeat runs, not every such curve was filed as active; the % refers to the signal ratio)
Summary of the method: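 CellSensor ESRE-bla HeLa cells, 1,500 per well, plated overnight, then exposed to compounds for 5 hr at 37 C. Beta-lactamase reporter read with LiveBLAzer B/G FRET substrate after 2 hr at room temperature, 405 nm excitation, 460 and 530 nm emission.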

[5] = qHTS assay to identify small molecule agonists of the endoplasmic reticulum stress response signaling pathway - cell viability counter screen (AID 1159517; calls by dose curve;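 note: HeLa cells carrying an ER stress response element beta-lactamase reporter; nearly all actives have a fitted effect of over 50% in size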)
Summary of the method: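 ESRE-bla HeLa cells, 1,500 per well, seeded overnight then treated with compounds for 5 hr at 37 C. After the beta-lactamase read, viability in the same wells is measured by CellTiter-Glo luminescence after 30 min at room temperature.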

[6] = qHTS assay to identify small molecule antagonists of the retinoid-related orphan receptor gamma (ROR-gamma) signaling pathway - cell viability counter screen (AID 1159520); note: nearly all actives have a fitted effect of over 50% in size
Summary of the method: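 Tet-on ROR gamma CHO cells were given compounds for 2 hr, then doxycycline hyclate at 1 uM final, and incubated 16 hr at 37 C. Viability was measured as ATP content by CellTiter-Glo luminescence.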

[7] = molecular target: Nuclear receptor ROR-gamma (Homo sapiens) (UniProt P51449); assay: qHTS assay to identify small molecule antagonists of the retinoid-related orphan receptor gamma (ROR-gamma) signaling pathway (AID 1159521;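 note: CHO cells with doxycycline inducible ROR-gamma driving an RORE luciferase reporter; top concentration of the series differs between compounds; nearly all actives have a fitted effect of over 50% in size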)
Summary of the method: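 Decreased RORE-driven luciferase luminescence indicates antagonism. Tet-on RORγ CHO cells received compound, then 1 uM final doxycycline 2 h later; signal read after 16 h incubation.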

[8] = qHTS assay to identify small molecule agonists of the AP-1 signaling pathway - cell viability counter screen (AID 1159525; calls by dose curve; note: nearly all actives have a fitted effect of over 55% in size)
Summary of the method: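 AP-1-bla ME-180 cells in Opti-MEM with 0.5% dialyzed FBS, compound exposure 5 h at 37 C in 15-point titration. Viability read in the same wells as ATP content by CellTiter-Glo luminescence, normalised to tetra-n-octylammonium bromide and DMSO controls.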

[9] = qHTS assay to identify small molecule agonists of the AP-1 signaling pathway (AID 1159526; calls by dose curve)
[10] = molecular target: Retinoic acid receptor RXR-alpha (Homo sapiens) (UniProt P19793); assay: qHTS assay to identify small molecule agonists of the RXR signaling pathway (AID 1159527; calls by dose curve; note: nearly all actives have a fitted effect of over 35% in size)
Summary of the method: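 16 hr incubation of compound-treated RXR-alpha-UAS-bla HEK 293T cells (2% charcoal-stripped FBS, 37 C) preceded a 2 hr room-temperature LiveBLAzer FRET substrate step and blue/green fluorescence measurement.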

[11] = qHTS assay to identify small molecule agonists of the RXR signaling pathway - cell viability counter screen (AID 1159529)
Summary of the method: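 In this parallel viability measure, GeneBLAzer RXR-alpha HEK 293T cells (2% charcoal-stripped FBS) were given a 5 hr preincubation, treated with compounds 16 hr at 37 C, and read by CellTiter-Glo luminescence.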

[12] = qHTS assay to identify small molecule antagonists of the retinoid acid receptor (RAR) signaling pathway - cell viability counter screen (AID 1159551); note: nearly all actives have a fitted effect of over 35% in size
Summary of the method: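 C3RL4 RARE-luciferase cells, 1,000/well, incubated overnight, then dosed with compound plus 1 uM retinol (final). After 6 hr at 37 C, viability read by CellTiter-Glo ATP luminescence following 30 min at room temperature.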

[13] = qHTS assay to identify small molecule antagonists of the retinoic acid receptor (RAR) signaling pathway (AID 1159552; note: nearly all actives have a fitted effect of over 50% in size)
Summary of the method: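 C3RL4 RARE-luc cells, overnight plating; retinol 1 uM final added right after compound; 6 hr 37 C; luciferase read at 30 min RT.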

[14] = qHTS assay to identify small molecule agonists of the retinoic acid receptor (RAR) signaling pathway (AID 1159553); conditions: C3RL4 RARE luciferase reporter, agonist, 6 h; activation: at 73.3 µM (top of the series)
Summary of the method: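 C3RL4 RARE-luciferase cells were seeded at 1,000/well and grown overnight at 37 C, then exposed to compounds for 6 hr at 37 C, 5% CO2. Luciferase reagent was added and luminescence was read after 30 min at room temperature.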

[15] = qHTS assay to identify small molecule antagonists of the estrogen related receptor (ERR) signaling pathway from Tox21 library - cell viability counter screen (AID 1224834); note: nearly all actives have a fitted effect of over 30% in size
Summary of the method: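 ERR reporter cells, 2,000 per well, rested 6 h, then exposed to compound in DMSO for 17.5 hours at 37 C. Viability read as fluorescence after 30 min with CellTiter-Fluor.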

[16] = molecular target: Luciferin 4-monooxygenase (Photinus pyralis) (UniProt P08659); assay: qHTS assay to identify small molecule inhibitors of firefly luciferase (AID 1224835); note: nearly all actives have a fitted effect of over 25% in size
Summary of the method: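 Biochemical qHTS: compounds run as interplate titrations against purified firefly enzyme, with D-luciferin and ATP each at its KM concentration. Light output recorded by CCD imaging.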

[17] = qHTS assay to identify small molecule agonists of the constitutive androstane receptor (CAR) signaling pathway - cell viability counter screen (AID 1224836); note: nearly all actives have a fitted effect of over 45% in size
Summary of the method: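 Using CellTiter-Fluor, viability of HepG2 cells harbouring hCAR and CYP2B6-2.2kb was measured following 23 h incubation with a 15-concentration compound series plus PK11195 (0.75 uM final).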

[18] = qHTS assay to identify small molecule antagonists of the constitutive androstane receptor (CAR) signaling pathway - cell viability counter screen (AID 1224837); note: nearly all actives have a fitted effect of over 45% in size
Summary of the method: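 HepG2 cells stably carrying hCAR and CYP2B6-2.2kb reporter, stimulated with 50 nM CITCO and compounds at 15 concentrations for 23 h at 37 C. Viability measured by CellTiter-Fluor fluorescence.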

[19] = molecular target: Nuclear receptor subfamily 1 group I member 3 (Homo sapiens) (UniProt Q14994); assay: qHTS assay to identify small molecule antagonists of the constitutive androstane receptor (CAR) signaling pathway (AID 1224838); note: nearly all actives have a fitted effect of over 40% in size
Summary of the method: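 HepG2 cells stably carrying hCAR and a CYP2B6-2.2kb luciferase reporter, seeded 4 hrs before compound (15 concentrations). Stimulated with 50 nM CITCO for 24 hr at 37 C. ONE-Glo luminescence read after 30 min at room temperature.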

[20] = qHTS assay to identify small molecule antagonists of the vitamin D receptor (VDR) signaling pathway - cell viability counter screen (AID 743225); note: nearly all actives have a fitted effect of over 50% in size
Summary of the method: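 Parallel cytotoxicity test: VDR-UAS-bla HEK 293T, 3 nM (final) 1-alpha,25-dihydroxyvitamin D3 with test compound, 16 h, 37C. Endpoint is CellTiter-Glo luminescence in the same wells.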

Measured: Potency

Sequence of Nuclear receptor subfamily 1 group I member 3 (Homo sapiens) (Q14994 whole entry, looked up): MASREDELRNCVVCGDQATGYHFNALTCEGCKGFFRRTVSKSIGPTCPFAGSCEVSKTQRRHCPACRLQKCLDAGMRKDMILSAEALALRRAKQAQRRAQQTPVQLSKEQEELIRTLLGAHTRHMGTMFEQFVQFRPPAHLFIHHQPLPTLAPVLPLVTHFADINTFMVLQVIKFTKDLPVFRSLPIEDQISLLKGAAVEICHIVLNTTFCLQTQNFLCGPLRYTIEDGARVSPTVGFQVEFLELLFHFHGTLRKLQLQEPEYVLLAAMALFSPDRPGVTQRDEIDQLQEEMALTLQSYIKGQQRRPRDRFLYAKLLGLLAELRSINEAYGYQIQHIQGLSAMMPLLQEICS
Sequence of Luciferin 4-monooxygenase (Photinus pyralis) (P08659 whole entry, looked up): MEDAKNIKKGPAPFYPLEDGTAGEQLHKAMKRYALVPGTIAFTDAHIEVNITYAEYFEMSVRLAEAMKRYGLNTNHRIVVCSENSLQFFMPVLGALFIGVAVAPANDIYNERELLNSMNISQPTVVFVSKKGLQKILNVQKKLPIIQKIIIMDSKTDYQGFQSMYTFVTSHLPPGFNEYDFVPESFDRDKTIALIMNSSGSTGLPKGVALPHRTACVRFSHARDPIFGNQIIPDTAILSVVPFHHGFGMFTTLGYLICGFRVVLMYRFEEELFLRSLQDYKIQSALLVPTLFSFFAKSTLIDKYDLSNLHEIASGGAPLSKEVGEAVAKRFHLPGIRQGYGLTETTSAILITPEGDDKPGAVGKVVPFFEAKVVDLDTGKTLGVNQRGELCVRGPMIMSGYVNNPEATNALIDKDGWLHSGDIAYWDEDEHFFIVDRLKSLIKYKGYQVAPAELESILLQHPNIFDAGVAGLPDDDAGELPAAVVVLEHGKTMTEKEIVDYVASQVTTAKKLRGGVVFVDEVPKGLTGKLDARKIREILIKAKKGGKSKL
Sequence of Retinoic acid receptor RXR-alpha (Homo sapiens) (P19793 whole entry, looked up): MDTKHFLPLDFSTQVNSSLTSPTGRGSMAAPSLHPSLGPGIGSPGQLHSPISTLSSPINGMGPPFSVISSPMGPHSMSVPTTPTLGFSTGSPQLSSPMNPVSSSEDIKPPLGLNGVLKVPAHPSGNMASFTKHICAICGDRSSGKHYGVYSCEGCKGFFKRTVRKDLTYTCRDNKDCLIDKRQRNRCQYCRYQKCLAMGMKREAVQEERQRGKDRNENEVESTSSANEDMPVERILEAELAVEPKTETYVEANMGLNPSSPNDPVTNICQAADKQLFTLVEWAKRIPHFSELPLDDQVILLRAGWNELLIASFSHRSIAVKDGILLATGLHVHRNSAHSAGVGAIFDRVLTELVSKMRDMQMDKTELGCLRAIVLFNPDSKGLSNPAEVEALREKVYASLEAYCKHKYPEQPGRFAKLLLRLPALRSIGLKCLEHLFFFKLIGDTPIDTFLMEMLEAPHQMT

Cc1oc(=O)oc1CN1CCN(c2cc3c(cc2F)c(=O)c(C(=O)O)c2n3C(C)S2)CC1 (centres undefined)
not listed: [19] | [20]
inactive: all other assays above

Nc1cc(Cl)cc(S(=O)(=O)O)c1O
not listed: [20]
inactive: all other assays above

COC(OC)C(C)c1ccccc1 (centres undefined)
not listed: [1] | [19]
inactive: all other assays above

CCCCCC1Nc2cc(C(F)(F)F)c(S(N)(=O)=O)cc2S(=O)(=O)N1 (centres undefined)
not listed: [19]
inactive: all other assays above

Cc1ccccc1C(=O)N1CC/C(=N\OS(=O)(=O)O)c2ccc(Cl)cc21
not listed: [19]
inactive: all other assays above

CC(=O)OCC(=O)[C@@]1(O)[C@H](OC(C)=O)C[C@H]2[C@@H]3CCC4=CC(=O)C=C[C@]4(C)[C@@]3(F)[C@@H](O)C[C@@]21C
not listed: [20]
inactive: all other assays above

CCCCCCCCCCCCC
not listed: [19]
inactive: all other assays above

CC(=O)Nc1ccc(C)cc1
not listed: [19] | [20]
inactive: all other assays above

CC(=O)N(CC(O)CO)c1c(I)c(C(=O)NCC(O)CO)c(I)c(C(=O)NCC(O)CO)c1I (centres undefined)
not listed: [19]
inactive: all other assays above

O=C(O)/C=C/c1ccccc1
not listed: [16] | [17] | [19]
inactive: all other assays above

c1ccc(CNc2ncnc3nc[nH]c23)cc1
not listed: [17] | [18] | [19]
inactive: all other assays above

CC(C)COC(=O)CCCCC(=O)OCC(C)C
not listed: [15] | [17] | [19]
inactive: all other assays above

Cc1cccc(C(=O)O)c1[N+](=O)[O-]
not listed: [16]
inactive: all other assays above

CCc1nccnc1C
not listed: [17] | [19]
inactive: all other assays above

Cc1ccc(S(=O)(=O)NC(=O)NC2CCCCCCC2)cc1
not listed: [13] | [19]
inactive: all other assays above
